Measurements: PubChem BioAssay AID588856 (National Center for Advancing Translational Sciences (NCATS), 2011)
“And” between values parts separate entries of the source, which are not always exact repeats. Identical values can stand only once. About 3,100 (0.76%) of roughly 410,000 compounds were called active. The call rests on the fitted dose curve; in most records, active means well fitted cell-killing curve with a large enough effect; inactive means no such curve, though single readings can be large or run the other way. What follows is part of a selection rich in actives, with near analogues and random picks from the rest. Where a call stands in place of a potency, no number is given. A structure can be active in one record and inactive in another.

test: qHTS for Inhibitors of TGF-b: Cytotox Counterscreen; settings: HepG2 CAGA-GFP viability, ATP luminescence, 18 h; series mostly up to 46.1 µM
Summary of the method: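 HepG2 CAGA-GFP cells (1000/well, DMEM with 1% FBS) received compound, then TGF-beta at 500 pg/mL final, and were incubated 18 hours at 37 degrees C. Viability was read by CellTiter-Glo luminescence. Media-only wells were set as complete cell-killing and DMSO as no toxicity.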
Potency means the concentration at half of the fitted maximal effect.

Structure (SMILES) | Potency
Cc1ccccc1NCC(=O)N/N=C\c1ccc([N+](=O)[O-])s1 | 11.2 µM (active)
COc1ccc(C2=Nn3c(nnc3-c3ccccc3OC)SC2)cc1OC1CCCC1 | 17.8 µM (active)
Cc1ccccc1Cn1c2ccccc2c2cnn(CC(=O)NCc3ccco3)c(=O)c21 | inactive
O=C(C[C@H]1C/C=C\C[C@@H](NC(=O)OCC2c3ccccc3-c3ccccc32)C(=O)O[C@@H](c2ccccc2)CNC1=O)N[C@H](CO)Cc1ccccc1 | 12.6 µM (active)
CCCn1c(NCc2ccccc2F)nc2ccccc21 | inactive
Fc1ccc(CSc2nc(NCc3ccccc3)c3ccccc3n2)cc1 | inactive
CCOc1ccccc1NC(=O)c1ccc2c(c1)CCN2S(=O)(=O)c1ccc(C)cc1 | inactive
COc1ccc(C)cc1Nc1nc2ccccc2c2nnc(C)n12 | inactive
CCOC(=O)CSc1nc2c(c(=O)n(Cc3ccccc3Cl)c(=O)n2C)n1C | inactive
COCC(C)NC(=O)COc1nncc2ccccc12 (stereo not given) | inactive
O=C(Nc1ccc(S(=O)(=O)N2CCC(c3nc4ccccc4s3)CC2)cc1)c1ccccc1F | inactive
Cc1c(NC(=O)Nc2ccc(F)c(Cl)c2)c(=O)n(-c2ccccc2)n1C | inactive
COc1ccc(Cl)cc1NC(=O)CN(C)Cc1ccc(OC)c(OC)c1 | inactive
COc1cc(OC)c2c(c1C(CCN1CCCCC1)c1ccc(N(C)C)cc1)OC(=O)CC2c1ccc(N(C)C)cc1 (stereo not given) | inactive
COc1cc2nc(C#Cc3nc4cc(OC)c(OC)cc4[nH]3)[nH]c2cc1OC | inactive
O=S1(=O)CCC(NC(=S)SCc2ccccc2Br)C1 (stereo not given) | inactive
COc1ccc(CC(=O)Nc2ccc(-c3nc4ccccc4s3)c(C)c2)cc1 | inactive
C/C(=N\NC(=O)CC(C)C)c1c(C(F)(F)F)[nH]n(-c2nc3ccccc3s2)c1=O | 10 µM (active)
CCCOc1ccc(C2c3c(-c4ccccc4O)n[nH]c3C(=O)N2Cc2cccnc2)cc1 (stereo not given) | inactive
CCOC(=O)/C(=C\c1ccc([N+](=O)[O-])cc1)C(=O)c1cc(C(C)=O)c(Nc2ccccc2)s1 | 5.01 µM (active)
CN(C)c1cccc2ccccc12 | inactive
C=COC(=O)N1CCN(/[N+]([O-])=N/Oc2ccc([N+](=O)[O-])cc2[N+](=O)[O-])CC1 | inactive
O=C(NCCCN1CCN(c2ccc(F)cc2)CC1)Nc1ccc([N+](=O)[O-])cc1 | inactive
O=C(C[n+]1ccncc1)c1ccc2c(c1)CCCC2 | inactive
CCOC(=O)c1ccc(NC(=O)CC2C(=O)N(c3ccccc3)C(=O)N2Cc2cccs2)cc1 (stereo not given) | inactive

Structure (SMILES) | Potency
O=C1C=CC(=O)N1c1ccc(N2CCCCC2)cc1 | 17.8 µM (active)
Cc1ccc(C)c(N2CCN(c3ccc4cc(S(=O)(=O)N5CCC(C)CC5)ccc4n3)CC2)c1 | inactive
C/C=C/NNC(=O)Cc1ccc(OC)cc1 | inactive
C[N+]1(CC(=O)c2cccs2)CCOCC1 | inactive
Cc1cc(C)cc(Nc2ncnc3onc(-c4ccc(F)cc4)c23)c1 | inactive
c1ccc2cc3c(NCCN4CCOCC4)ccnc3cc2c1 | 3.55 µM (active)
CC(C)c1ccc(S(=O)(=O)Nc2ccc(O)c(Sc3nc4ccccc4s3)c2)cc1 | inactive
N=c1n(Cc2ccc(Cl)cc2)c2ccccc2n1CC(O)c1ccco1 (stereo not given) | 12.6 µM (active)
COc1cccc(CC2(CO)CCN(Cc3cnc(-c4cccc(C)c4)nc3)CC2)c1 | inactive
CN(C)c1ccc(/C=C2\C=Cc3ccccc32)cc1Br | inactive
Cc1ccc(CS(=O)(=O)c2ncc(Cl)c(C(=O)Nc3nnc(C)s3)n2)cc1 | 15.8 µM (active)
Cc1onc(C(=O)Nc2ccc3c(c2)OCO3)c1[N+](=O)[O-] | inactive
CCOC(=O)c1c(C)oc2nc(C)nc(N(CC(C)C)CC(C)C)c12 | inactive
O=C(c1ccc(CN2CCOCC2)cc1)N1CCN(c2ccccc2F)CC1 | 3.16 µM (active)
CCCCCn1c(CCNC(=O)c2ccc(F)cc2)nc2ccccc21 | inactive
CC(C)(CNC(=O)Cc1ccc(Cl)cc1Cl)N1CCOCC1 | inactive
CC(C)(C)c1ccc(S(=O)(=O)Nc2ccc(O)c(Sc3nc4ccccc4s3)c2)cc1 | inactive
CCCN1CCC(=O)N(C(CSc2ccc(OC)cc2)Cc2ccccc2)CC1 (stereo not given) | inactive
CCOC(=O)c1c(NC(=O)C(C)Sc2c[nH]c3ccccc23)sc2c1CCC2 (stereo not given) | 25.1 µM (active)
O=C(Nc1ccc2c(c1)OCO2)c1cc(-c2cccc(Cl)c2)on1 | inactive
O=C(NCC1CC1)C1(C(F)(F)F)C/C(=C\CCO)CCCO1 (stereo not given) | inactive
Cc1cccc(-n2c(SCC(N)=O)nc3c(oc4ccccc43)c2=O)c1 | inactive
Cc1c(C)n(Cc2ccc(Cl)cc2)c2ccc(C(=O)N3CCN(c4ccccc4F)CC3)cc12 | inactive
N#Cc1ccc[n+](CC(=O)c2ccc(F)cc2)c1 | inactive
CCn1c2ccccc2c2cc(NC(=O)COc3ccc(C)cc3C)ccc21 | inactive

Structure (SMILES) | Potency
O=c1n(Cc2cccc(C(F)(F)F)c2)c2ccccc2c2nc(-c3ccccc3)nn12 | inactive
Cc1ccc(N2C(=O)C3N=NN(CC(=O)N4N=C(c5cccc6ccccc56)CC4c4ccccc4)C3C2=O)cc1 (stereo not given) | inactive
CCOc1ccc(CNC(=O)C2CCCN(c3nnc(C)c4c(C)n(-c5ccccc5)nc34)C2)cc1 (stereo not given) | inactive and 12.6 µM (active)
CCOC(=O)c1c(NC(=O)c2ccc(S(=O)(=O)N3CCCC(C)C3)cc2)sc2c1CCN(C(C)C)C2 (stereo not given) | 10 µM (active)
CCCCOc1ccc(CN2C(=O)C(=O)c3cc(Br)cc(C)c32)cc1OC | 15.8 µM (active)
CCc1ccc(C(=O)CC2(O)C(=O)N(CCc3ccccc3)c3ccc(Br)cc32)cc1 (stereo not given) | 14.1 µM (active)
O=C(Nc1ccccc1C(F)(F)F)c1nc(S(=O)(=O)Cc2ccccc2F)ncc1Cl | inactive
Cc1ccc(C(NC(=O)C2CCN(CCOc3ccc(Cl)cc3Cl)CC2)c2ccccn2)cc1 (stereo not given) | 20 µM (active)
CN(C)c1ccc(/C=C/c2sc3ccccc3[n+]2CCCCBr)cc1 | inactive
CC(C)Cn1c(=O)c2ccccc2n2c(-c3cccc(Cl)c3)nnc12 | inactive
COc1ccc(C(=O)Nc2cccc(C(=O)OCc3cc(=O)n4c5c(sc4n3)CCCC5)c2)cc1 | inactive
O=C(Cn1ncn2nc(-c3cccs3)cc2c1=O)NCc1cccc(Br)c1 | inactive
COc1ccc(/C=C/C(=O)c2cc(Br)ccc(=O)c2O)cc1 | inactive
CCc1ccccc1N(C)C(=O)C1CCCN(c2ncnc3onc(-c4ccc(F)cc4)c23)C1 (stereo not given) | inactive
COc1ccc(Cn2ccc3nc(C)c(C(=O)Nc4ccc(C)c(F)c4)cc3c2=O)cc1 | inactive
CN(NC(=O)c1ccccc1F)c1nc(C(F)(F)F)nc2ccccc12 | inactive
Cc1nc2c(c(C)nn2-c2ccccc2)c(C)c1CCC(=O)NCCc1ccc(Cl)cc1 | inactive
Cc1cc(F)ccc1NS(=O)(=O)c1ccc(-n2cccn2)cc1 | inactive
O=C(CN1CCOc2ccccc21)N1CCC(Cc2ccccc2)CC1 | inactive
CCCCc1nn2c(=O)cc(COC(=O)c3cccc(NC(=O)COc4ccccc4)c3)nc2s1 | inactive
Cc1cccc(NC(=O)Cn2c(=O)n(CCC(C)C)c(=O)c3cccnc32)c1 | inactive
COc1cc(NC(=O)CCn2nc(C)cc2C)cc(OC)c1OC | inactive
O=C(CSc1nc(Nc2ccccc2)nc(N2CCOCC2)n1)Nc1cc(Cl)ccc1O | 6.31 µM (active)
COc1cc(OC)c(NC(=O)c2cnc(N3CCCC3)nc2C)cc1Cl | inactive
Cc1cccc(Cn2c(SCc3ccc(C(=O)N4CCC(C)CC4)cc3)nc3ccncc32)c1 | 12.6 µM (active)

Structure (SMILES) | Potency
CCN(CC)S(=O)(=O)c1ccc(C)c(NC(=O)COc2ccc(Br)cc2Cl)c1 | inactive
Cc1ccc(C)c(Cn2c(=O)n(CCC(=O)NCc3ccc4c(c3)OCO4)c(=O)c3sccc32)c1 | inactive
O=C(NCc1nnnn1-c1ccc(Cl)cc1)c1ccc([N+](=O)[O-])o1 | inactive
O=C1NC(Nc2nc3ccccc3s2)(C(F)(F)F)C(=O)N1C1CCCCC1 (stereo not given) | 11.2 µM (active)
O=C(COC(=O)c1ccccc1OCCOc1ccccc1)Nc1cccc(Br)c1 | inactive
Cc1ccc(OCC(=O)OCc2cc(=O)n3nc(C4CC4)sc3n2)cc1 | inactive
Cc1ccc2ccc3c(c2n1)NS(=O)(=O)c1ccccc1-3 | inactive
Cc1cccc(-n2ncc(C(=O)N3CCC(C)CC3)c2C2CCN(C(=O)OC(C)(C)C)CC2)c1 | inactive
Cc1ccc2nc(N3CCN(c4cccc(Cl)c4)CC3)c3nnnn3c2c1 | inactive
Cc1nnc(N2CCCC(C(=O)NCCN(C)C)C2)c2nn(-c3ccccc3)c(C)c12 (stereo not given) | inactive
O=C(CCSc1ccccc1)N1CCN(c2ccccc2F)CC1 | inactive
CCc1ccc(-c2nn(-c3ccccc3)cc2CSC(=N)N)cc1 | 17.8 µM (active)
CC1CCN(S(=O)(=O)c2ccc3c(ccn3CCC(=O)NCc3ccc(N(C)C)cc3)c2)CC1 | inactive
CN(C)c1ccc(C=Nc2ccc(/C=C/c3ccnc4ccccc34)cc2)cc1 | inactive
CCC1CCCCN1S(=O)(=O)c1ccc(NC(=O)c2cc(=O)c3ccccc3o2)cc1 (stereo not given) | inactive
CC(=O)OC1=C(C(C)=O)N(Cc2ccccc2)S(=O)(=O)c2ccccc21 | inactive
CCCCOc1ccc(Cn2c(=O)oc3ccc(C)cc32)cc1OC | inactive
O=C(c1ccc2ccccc2n1)N1CCN(c2ccccc2Cl)CC1 | inactive
CO[C@H]1O[C@@H]2O[C@@]3(C)CC[C@@H]4[C@@H](C)CC[C@@H]([C@H]1C)[C@@]24OO3 | inactive
CCOc1ccc(Nc2nc3c(S(=O)(=O)c4cccc(Cl)c4)nnn3c3ccsc23)cc1 | inactive
CCCCC(O)(CCCC)C(=O)NN(C(=O)CCl)c1ccccc1 | inactive
COc1c(Cl)cc(Cl)cc1C(=O)Nc1cccc2cccnc12 | inactive
CC(=O)c1c(C)n(S(=O)(=O)c2ccc(Cl)cc2)c2ccc(NS(=O)(=O)c3ccc(Cl)cc3)cc12 | inactive
COc1cc(OC)c(/C=C/c2ccnc3ccccc23)c(OC)c1 | inactive
O=C1/C(=C\c2ccc([N+](=O)[O-])cc2)CS(=O)(=O)C/C1=C/c1ccc([N+](=O)[O-])cc1 | 14.1 µM (active)
